Rows were chosen to be rich in hits. Some 18% of all compounds tested hit in one or more screens of this group.
RORgamma inh: ROR gamma (mouse) transcription inhibition | Drosophila S2 Gal4-RORgamma UAS-luciferase reporter, 20 h | Potency, µM (highest dose often 53.6 µM), without a hit: top-dose activity change, negative = inhibition, actives largely listed as inhibitors | 310,000 compounds, 5.4% hits | AID 2551; note: potency is the fitted concentration of half-maximal effect; nearly all actives have a fitted effect of over 60% in size
Target sequence (P51450 whole entry, looked up, the tested form may be a part): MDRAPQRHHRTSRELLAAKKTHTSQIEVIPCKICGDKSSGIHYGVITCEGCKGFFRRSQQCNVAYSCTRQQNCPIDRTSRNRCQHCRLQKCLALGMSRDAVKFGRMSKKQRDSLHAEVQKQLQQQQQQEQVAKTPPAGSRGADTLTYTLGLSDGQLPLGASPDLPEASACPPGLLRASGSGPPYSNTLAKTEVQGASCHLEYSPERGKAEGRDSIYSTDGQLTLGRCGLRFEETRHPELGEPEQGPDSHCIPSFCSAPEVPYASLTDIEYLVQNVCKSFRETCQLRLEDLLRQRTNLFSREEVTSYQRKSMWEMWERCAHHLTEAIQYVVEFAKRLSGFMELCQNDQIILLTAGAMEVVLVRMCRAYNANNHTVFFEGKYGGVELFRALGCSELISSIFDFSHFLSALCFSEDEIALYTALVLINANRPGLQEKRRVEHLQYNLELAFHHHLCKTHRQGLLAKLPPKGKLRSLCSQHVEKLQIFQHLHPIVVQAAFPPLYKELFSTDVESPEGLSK
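Using a luciferase readout, inhibitors were identified by reduced reporter activity in Drosophila cells coexpressing a copper-inducible Gal4–ROR gamma fusion and UAS-driven Photinus luciferase, incubated 20 hr after 700 uM copper sulfate.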
VP16 counter: counter-screen for ROR gamma inhibitors: Gal4-VP16 reporter; Drosophila S2 Gal4-VP16 UAS-luciferase, luminescence, 20 h; Potency, µM (doses to about 53.6 µM), without a hit: top-dose activity, negative = inhibition, hits mostly inhibitors; 310,000 compounds, 3.5% hits;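 note: Gal4-VP16 expression switched on by copper sulfate through the metallothionein promoter; potency is the fitted concentration of half-maximal effect; nearly all actives have a fitted effect of over 50% in size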
LDHA inh: LDHA (human) enzyme inhibition; P00338; purified LDHA, NADH/diaphorase-resazurin fluorescence; stronger effect = lower value; activity change, % (values are at about 110 or 230 µM); 480,000 compounds, 0.15% hits; in the data active = activity change below about -30%; inconclusive = mostly about -25% to -30%;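 note: plate controls were DMSO wells for no effect and wells without enzyme for full effect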
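Human LDH5 at 2 nM final in Tris HCl pH 7.4 with 0.06 mM NADH and 0.2 mM pyruvate, reacted 5 minutes at room temperature. Remaining NADH coupled via diaphorase/resazurin; resorufin fluorescence read at 0 and 20 minutes, normalized to enzyme-free and DMSO wells.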
DT40 TDP1 CPT: growth inhibition of DT40 Tdp1-/-;hTDP1 cells with camptothecin (screen for TDP1 inhibitors); chicken DT40 Tdp1-/-;hTDP1 cells + 20 nM CPT, ATP luminescence, 48 h; 420,000 compounds, 12% hits; AID 686979; Potency, µM (titrated, usually from 46.2 µM), without a hit: at the top dose activity change, negative = growth inhibition, actives largely listed as inhibitors; note: potency is the fitted concentration of half-maximal effect; nearly all actives have a fitted effect of over 55% in size
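Chicken DT40 Tdp1-/- cells complemented with human TDP1, 400 cells/well, exposed to compounds plus 20 nM camptothecin for at least 48 h at 37 C; viability read as ATP content by CellTiter-Glo luminescence.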
IL1B secr inh: inflammasome signaling inhibition, IL-1 beta readout; 360,000 compounds, 4.7% hits; AID 743279; activity change, % at 57.5 µM; THP-1 LPS/ATP IL-1B secretion, AlphaLISA, 16 h; stronger effect = lower value; in the data active = activity change below about -50%; inconclusive = mostly about -30% to -49%
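THP-1 cells pretreated 1 hr with compounds (up to 57.5 uM final), then stimulated with LPS (250 ng/mL final) plus ATP (1.25 mM final); secreted IL-1B measured by AlphaLISA after 16 hr, decreased signal indicating inhibition.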
DT40 TDP1 no CPT: qHTS for Inhibitors of human tyrosyl-DNA phosphodiesterase 1 (TDP1): qHTS in cells in absence of CPT; DT40 Tdp1-/- hTDP1 cells, no CPT, ATP luminescence, 48 h; Potency, µM (highest dose often 46.2 µM), for the others: at the top dose activity change, negative = growth inhibition, usual class: inhibitors; 420,000 compounds, 15% hits; AID 686978, 2013; note: potency is the fitted concentration of half-maximal effect; nearly all actives have a fitted effect of over 55% in size
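Growth of hTDP1-complemented DT40 Tdp1-knockout cells is measured by ATP luminescence after at least 48 hr compound exposure at 37 °C, with DMSO substituting for the 20 nM CPT used in the parallel screen.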
* = called active by the depositor; i = inactive; ? = inconclusive; / = not tested or not shown; [ ] = remark or other dose. Unless noted, calls come from the whole dose curve; as a rule, active = well fitted curve in the direction sought with a large enough effect; inconclusive = small, poorly fitted or top-dose-only effect, or another doubt; inactive = no such curve, though single readings can be large; an effect the other way counts as inactive or inconclusive. Unless noted, % is set by controls: 0 for no effect and ±100 for the full control effect.

SMILES	RORgamma inh	VP16 counter	LDHA inh	DT40 TDP1 CPT	IL1B secr inh	DT40 TDP1 no CPT
CCn1c(-c2cc(-c3ccccc3)sc2N)n[nH]c1=S	4µM*	13µM*	1	?	11	8.2µM*
Cc1ccc(C(=O)/C=C/c2cc(C)c(O)c(C)c2)o1	/	/	1	/	/	/
CCOC(=O)C1CCCN(C(=O)c2ccc(C(=O)c3ccccc3)cc2)C1 (stereo not given)	/	/	-9	-20%	-12	?
COc1ccc(S(=O)(=O)NCC(c2cccnc2)N2CCN(c3ccc(F)cc3)CC2)cc1C (stereo not given)	?	-11%	-4	15µM*	?	16µM*
C[C@]12c3[nH]c4ccc(Cl)cc4c3CCN1C(=O)[C@@H](CC(=O)NCCN1CCOCC1)C[C@@H]2C(=O)N1CCCCC1	/	/	-3	?	-22	16µM*
CCOC(=O)Nc1cc(=O)c2ccccc2o1	32%	8%	-1	8.2µM*	23	13µM*
CC1CCc2nc(NC(=O)Nc3ccc4c(c3)OCO4)sc2C1 (stereo not given)	-20%	7%	11	?	-75*	?
O=Cc1ccc(Sc2ccccc2)o1	/	/	-11	/	/	/
Cc1ccc(N2C(=O)CCSC23C(=O)N(Cc2ccc(F)cc2)c2ccccc23)cc1 (stereo not given)	/	/	-9	8.2µM*	/	8.2µM*
CCCn1c(CNC(=O)c2cccs2)nc2ccccc21	?	-2%	4	-5%	11	-26%
CCOc1ccccc1NC(=S)N1CCN(c2ccc(OC)cc2)CC1	11µM*	18µM*	-1	-29%	-8	-20%
Cc1occc1-c1nnc(SCC(=O)Nc2ccccc2N2CCCCC2)n1C	?	3%	1	18µM*	-53*	18µM*
CCn1cnc2c1c(=O)n(Cc1c(C)noc1C)c(=O)n2Cc1ccccc1	/	/	1	/	/	/
Cc1cccc(NS(=O)(=O)c2ccc3[nH]c(=O)[nH]c3c2)c1C	-4%	5%	2	-12%	-8	?
Cc1ccc(-n2c(SCC(=O)Nc3ccc4c(c3)OCCO4)nnc2N2CCOCC2)cc1	/	/	11	/	/	/
O=C(CCS(=O)(=O)c1ccccc1)Nc1nc2ccc(F)cc2s1	/	/	-2	12µM*	7	13µM*
CCCOc1ccc(/C=C2\SC(N)=NC2=O)cc1OC	-17%	19%	1	-13%	4	?
COc1ccc(C(=O)/C=C/Nc2ccc(S(=O)(=O)Nc3cccc(C(C)=O)c3)cc2)cc1	-37%	5.6µM*	-4	?	-8	23µM*
CCC1(C)Cc2c(sc3nc(SC)nc(N4CCCCC4)c23)CO1 (stereo not given)	/	/	-3	/	/	/
O=C(O)c1ccc(NC2=C/C(=N/S(=O)(=O)c3cccs3)c3ccccc3C2=O)cc1	/	/	23	9.2µM*	-94*	6.5µM*
COCCNC(=S)N/N=C/c1ccc(OCc2ccc(C(=O)OC)cc2)c(OC)c1	2.2µM*	7.1µM*	0	?	-9	23µM*
COCCn1c(SCC(=O)Nc2cccc(F)c2)nc2c([nH]c3ccccc32)c1=O	-6%	3%	-3	-23%	i	-15%
CCN(CC)S(=O)(=O)c1ccc(C(=O)Nc2ccccc2OC(F)F)cc1	/	/	1	/	/	/
CC(Sc1ccc(Br)cc1)C(=O)NC(N)=O (stereo not given)	/	/	3	/	/	/
CCOc1cc(C2C(C(=O)OC)=C(C)NC3=C2C(=O)c2ccccc23)ccc1OCc1ccccc1 (stereo not given)	/	/	-16	/	/	/
SMILES	RORgamma inh	VP16 counter	LDHA inh	DT40 TDP1 CPT	IL1B secr inh	DT40 TDP1 no CPT
O=C1CC(/C=C/c2cccnc2)=Nc2ccccc2N1	-21%	13%	-1	13µM*	-93*	16µM*
CC(OC(=O)c1cccc(S(=O)(=O)N2CCCCC2)c1)C(=O)N1CCc2ccccc21 (stereo not given)	/	/	5	/	/	/
CCC(C)(CNC(=O)NCc1nc(C)cs1)N1CCOCC1 (stereo not given)	/	/	0	/	/	/
O=C(Cc1cccc(F)c1)NCC1CCN(Cc2cccs2)CC1	/	/	7	/	/	/
COc1ccc(Cn2c(=N)c(C(=O)NC3CCCCC3)cc3c(=O)n4ccccc4nc32)cc1	-4%	3%	-2	18µM*	11	8.2µM*
O=C(C=Cc1cccs1)c1cccs1	/	/	-8	?	-26	26µM*
Cc1ccsc1C(=O)N1CCC1(C)C(=O)NCc1cccc2ccccc12 (stereo not given)	/	/	-6	?	-15	?
CCn1nnc2cc(C(=O)Nc3cccc(Cl)c3C)ccc21	/	/	0	?	/	16µM*
N#C/C(=C\c1cccc([N+](=O)[O-])c1)c1ccccn1	38%	9%	-6	-24%	-88*	15µM*
Nc1c(S(=O)(=O)c2cccs2)c2nc3ccccc3nc2n1Cc1ccc2c(c1)OCO2	16%	-11%	-9	?	-67*	?
Cc1sc2ncnc(N/N=C/c3ccc(O)cc3)c2c1C	16µM*	4.5µM*	-6	?	-12	?
O=C(C1CCCN1S(=O)(=O)c1ccc(Cl)c(Cl)c1)N1CCCCC1 (stereo not given)	8%	14%	-7	18µM*	7	16µM*
N#Cc1ccc(NC(=O)NCCNc2ccccn2)cc1	/	/	-2	/	/	/
COc1ccc2[nH]c(C(=O)N/N=C/c3ccccc3OC)cc2c1	-5%	-14%	-5	7.3µM*	0	9.2µM*
COc1ccccc1OC(=O)c1ccccc1C	/	/	-1	/	/	/
Cc1cccc(C(=O)OCc2nc(N)c3ccccc3n2)c1	/	/	11	/	/	/
Cc1ccc(C)c(NC(=O)CSc2nc3nccnc3c(=O)n2CCc2c[nH]c3ccccc23)c1	/	/	-17	12µM*	/	12µM*
C=CCNc1nc2c(c(=O)n(C)c(=O)n2C)n1Cc1ccccc1	/	/	-9	/	/	/
CCOC(=O)N1CCC(NC(=O)c2ccc3c(c2)N(Cc2ccccc2)C(=O)c2ccccc2S3(=O)=O)CC1	/	/	-19	?	/	?
CCSc1oc(-c2ccc(F)cc2)nc1S(=O)(=O)c1ccc(C)cc1	/	/	7	-102%	/	16µM*
Cc1ccccc1-c1ccc(C(=O)Nc2cccc(F)c2)o1	28%	1%	1	?	?	21µM*
COC(=O)c1cc(OC(=O)CCc2ccc(OC)c(Br)c2)cc(C(=O)OC)c1	/	/	9	/	/	/
CCOC(=O)C(NC(=O)/C=C/c1c(F)cccc1Cl)C(=O)OCC	/	/	0	/	/	/
CN(C)CCCN(Cc1cc2cc3c(cc2[nH]c1=O)OCO3)C(=S)NCc1ccco1	-10%	0%	-3	9%	?	-27%
